Laboratory results from PubChem BioAssay (NCATS).
Several values for one entry are separate records, joined by “and”; a condition that tells them apart may be missing. Equal entries are not always repeated. Records with an inconclusive call do not appear. Activity calls are given as the source filed them. Unless noted, calls come from the whole dose curve; as a rule, active = well fitted inhibition curve with a large enough effect; inconclusive = small, poorly fitted or top-dose-only effect; inactive = flat fitted curve, though single readings scatter.

Assays:
[1] = Drug repurposing screens with cells derived from glioblastoma tumor samples (AID 1345199); settings: GBM patient neurospheres viability, ATP luminescence, 48 h; note: % is set by controls: 0 for no effect and ±100 for the full control effect; nearly all actives have a fitted effect of over 40% in size
Outline: (§1)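 Four patient lines of CD133+ GBM neurospheres were screened at several concentrations; hits were retested in those lines plus three slower-growing GBM lines, using 48-hour treatment and ATP-based viability.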

[2] = test system: astro; test: as above; settings: viability, ATP luminescence, 48 h; series mostly up to 45.9 µM
Outline: as §1

[3] = biological target: Nuclear receptor subfamily 1 group I member 2 (Rattus norvegicus) (UniProt Q9R1A7); test: qHTS assay for small molecule activators of the rat pregnane X receptor (rPXR) signaling pathway (AID 651751; call rule not given here; note: 0% is about no effect); settings: rPXR reporter cells, luciferase (One-Glo), 24 h
[4] = qHTS assay for small molecule activators of the human pregnane X receptor (PXR) signaling pathway (AID 720659; call rule not given here; note: 0% is about no effect); settings: DPX-2 HepG2 CYP3A4-luciferase, 24 h; series mostly up to 92.3 µM
[5] = at 45.9 µM (top of the series), tumour line B
[6] = at 45.9 µM (top of the series), tumour line D
[7] = at 46 µM (top of the series), tumour line A
[8] = at 46.1 µM (top of the series), tumour line C

Chain of Nuclear receptor subfamily 1 group I member 2 (Rattus norvegicus) (Q9R1A7 whole entry, looked up): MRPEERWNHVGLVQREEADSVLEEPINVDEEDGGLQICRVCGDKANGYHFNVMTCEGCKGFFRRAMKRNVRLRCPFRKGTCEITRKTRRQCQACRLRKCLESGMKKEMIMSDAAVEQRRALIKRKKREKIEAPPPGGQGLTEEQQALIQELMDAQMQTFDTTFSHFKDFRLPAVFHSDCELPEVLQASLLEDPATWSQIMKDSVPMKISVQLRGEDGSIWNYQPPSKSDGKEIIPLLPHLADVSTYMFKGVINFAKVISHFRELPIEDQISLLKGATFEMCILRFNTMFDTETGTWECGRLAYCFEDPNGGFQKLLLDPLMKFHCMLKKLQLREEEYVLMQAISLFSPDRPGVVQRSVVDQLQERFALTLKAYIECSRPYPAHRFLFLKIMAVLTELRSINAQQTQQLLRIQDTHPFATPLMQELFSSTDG

C[C@H](CCC(=O)O)[C@H]1CC[C@H]2[C@@H]3CC[C@@H]4C[C@H](O)CC[C@]4(C)[C@H]3C[C@H](O)[C@]12C
inactive: activity, negative = cell killing [1, 5] -4.54% | activity, negative = cell killing [1, 6] 7.18% | activity, negative = cell killing [1, 7] -19.5% | activity, negative = cell killing [1, 8] -8.85% | Potency [2] | max response [3] -12.5%

NS(=O)(=O)c1cc2c(cc1Cl)NC(Cc1ccccc1)NS2(=O)=O (stereo not given)
inactive: activity, negative = cell killing [1, 5] 4.57% | activity, negative = cell killing [1, 6] 9.26% | activity, negative = cell killing [1, 7] -28.7% | activity, negative = cell killing [1, 8] 0.872% | Potency [2]

C[C@@H]1O[C@@H](OC[C@H]2O[C@@H](Oc3c(-c4ccc(OCCO)c(OCCO)c4)oc4cc(OCCO)cc(O)c4c3=O)[C@H](O)[C@@H](O)[C@@H]2O)[C@H](O)[C@H](O)[C@H]1O
inactive: activity, negative = cell killing [1, 5] -5.23% | activity, negative = cell killing [1, 6] -14.3% | activity, negative = cell killing [1, 7] -13.8% | activity, negative = cell killing [1, 8] -13.8% | Potency [2]

CC1=CCC2CC1C2(C)C (stereo not given)
inactive: activity, negative = cell killing [1, 5] -2.1% | activity, negative = cell killing [1, 6] 2.05% | activity, negative = cell killing [1, 7] -19.4% | activity, negative = cell killing [1, 8] 11.1% | Potency [2] | max response [3] 1.07% | outcome [4]

O=C1c2ccccc2CN2C(=O)c3ccccc3CN12
inactive: activity, negative = cell killing [1, 5] -20.4% | activity, negative = cell killing [1, 6] -5.7% | activity, negative = cell killing [1, 7] -23.1% | activity, negative = cell killing [1, 8] -20% | Potency [2]

C[C@@H]1O[C@@H]1P(=O)(O)O
inactive: activity, negative = cell killing [1, 5] -9.49% | activity, negative = cell killing [1, 6] -16.5% | activity, negative = cell killing [1, 7] -24.5% | activity, negative = cell killing [1, 8] -7.45% | Potency [2]

Nc1ncnc2c1ncn2[C@H]1CC[C@@H](CO)O1
inactive: activity, negative = cell killing [1, 5] -7.29% | activity, negative = cell killing [1, 6] -3.43% | activity, negative = cell killing [1, 7] -28.3% | activity, negative = cell killing [1, 8] -20.8% | Potency [2] | max response [3] -2.84% and -0.199% | outcome [4]
